Active and inactive are the calls of the source. Rule for the calls: active = hit-call score of the fitted dose curve at least 0.9, where 1 is the maximum; inactive = score below 0.9.
The molecules below were run on rat KATP Antagonism, gene 24521 (assay: ERF_FR_IC_rKCNJ1: Eurofins (ERF) Potassium Ion Channel Mass Spectrometry Ligand Binding LeadHunter Assay for rat KATP Antagonism).
Procedure: ERF_FR_IC_rKCNJ1 is a biochemical, single-readout assay that uses extracted gene-proteins in a cell-free assay. Measurements were taken 1 hour after chemical dosing in a 96-well plate. See KATP Rat Potassium Ion Channel Binding (Antagonist Radioligand) Assay, Cerep.ERF_FR_IC_rKCNJ1 is an assay component calculated from the ERF_FR_IC_rKCNJ1 assay. It is designed to measure radioligand binding using a type of binding reporter as detected by scintillation counting with radiometry technology.Data from the assay component ERF_FR_IC_rKCNJ1 was analyzed at the assay endpoint, ERF_FR_IC_rKCNJ1, in the positive analysis fitting direction relative to DMSO as the negative control and baseline of activity. Using a type of binding reporter, loss-of-signal activity can be used to understand changes in binding as they relate to gene KCNJ1. To generalize the intended target to other relatable targets, this assay endpoint is annotated to the ion channel intended target family, where the subfamily is voltage gated (Potassium).
Rat cells are incubated for 60 minutes at room temprature with Glibenclamide (0.07 nM) as ligand and Glibenclamide-d3 (30nM) as control inhibitor. Test Sample Requirements: Minimum for 1) Screen: 60 ul of 10 mM stock -OR- 1 mg (pre-weighed) for 10 uM final testing. 2) Dose Response: 90 ul of 10 mM stock -OR- 1 mg (pre-weighed) for a top concentration at 10 uM.

SMILES | AC50
O=C(/C=C/c1ccc(O)cc1)CC(=O)/C=C/c1ccc(O)cc1 | 880 nM (active)

— PubChem BioAssay AID2284173 (EPA ToxCast)
